Data reported in the supplement of paper PMC10338343.
± gives the standard deviation.

These sequences were tested on MILI (PIWIL2) piRISC loaded with L1MC piRNA (26 nt) (assay: pre-steady-state target cleavage rate (min^-1); guide: L1MC piRNA 5'p-UAACUAAAUACUAUGCAAGCUGUAGG; MIWI and MILI are mouse PIWI proteins and EfPiwi is from a freshwater sponge; tags in brackets are library labels; higher = faster piRNA-guided slicing of the target). Details: auxiliary factor: 500 nM mouse GTSF1.
Procedure, shortened: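 The method was Cleave-'n-Seq, in which uncleaved targets from a transcribed, DNA-blocked target RNA library were sequenced after exposure to active affinity-purified piRISC carrying one synthetic guide, with or without GTSF1 partner protein. Reactions contained 0.1 nM library, 1 nM piRISC and, where present, 500 nM GTSF1 in HEPES–potassium acetate buffer at 33 °C for 0–8 or 0–960 min. Reads were normalised to depth and to weakly complementary targets, three trials were pooled, and k3 was capped at 0.0001 min^-1. The pre-steady-state cleavage rate came from a burst-and-steady-state fit.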

Sequence	pre-steady-state target cleavage rate
UCCUGGAUGAGGUUGCAUAGAAUUUAGUUA	0.00935 ± 0.0046
UCCUGGAUCAGCUUGCAUAGAAUUUAGAAA	0.0123 ± 0.0052
UCCUGGAUGUCCUUGCAUAGUAUUUUGUUA	0.0499 ± 0.0089
UCCUGGAUGUCGUUGCAUAGUAUUUAGGUA	0.0112 ± 0.0062
UCCUGGAUGUCGAUGCAUAGUAUUUCGUUA	0.0116 ± 0.0056
UCCUCCUACAGCAACCAUAGUAUUUAGAAA	0.0741 ± 0.02
UCCUGGAUCAGCUUGCAUAGUAUUUCAGUUA	0.162 ± 0.028
UCCUGGUACAGCUUGCAUAGUAAUUACUUA	0.00729 ± 0.0052
UCCUGGAUGUGCUUGCAUUGUAUUUAGUAA	0.0856 ± 0.015
UCCUGGUACAGCAAGCAUAGUAUUUACAAA	0.0528 ± 0.019
UCCUGGAUGAGCAUGCAUAGUAUUUACAAA	0.0679 ± 0.018
UCCUGCUACAGCUACGAUAGUAUUUAGAAA	0.0517 ± 0.019
UCCUGGAUGUGCUUGCAUAGUAUUUAUUUA	0.0305 ± 0.011
UCCUGGUACAGCUUGCAUAGUAUAUAGAUA	0.014 ± 0.0071
UCCUGGAUGUCCUUGCAAAGUAUUUACUUA	0.0234 ± 0.0076
UCCUGGAUGUCCUUGCAAUAGUAUUUAGUUA	0.00466 ± 0.0043
UCCUGGAUGAGCUUGGAUAGUAUUUUGUUA	0.141 ± 0.029

Sequence	pre-steady-state target cleavage rate
UCCUGGAUGUCGAAGCAUAGUAUUCUAGUUA	0.0193 ± 0.0065
UCCUGCUACAGCUUGCAAAGUAUUUAGAUA	0.0895 ± 0.012
UCCUGCUACAGCUUGCAUAGUAUUUAGAAA	0.157 ± 0.032
UCCUGGAUGUCCUUGCAUAGUAUUAAGUAA	0.0433 ± 0.013
UCCUGGAUGUCGAUGCAUAGUAUAUAGUAA	0.063 ± 0.013
UCCUCGUACAGCUUCCAUAGUAUUUAGUUA	0.0687 ± 0.018
UCCUGGUACAGCUUGCUUAGUAUUUACAAA	0.0242 ± 0.009
UCCUGGAUCAGCUUGCAUUGUAUUUACAAA	0.0117 ± 0.005
UCCUGGAUGAGCUUGCAUACUAAUUAGUUA	0.0128 ± 0.0042
UCCUGGAUGUCCUUCCAUAGUAUUUAGUUA	0.0223 ± 0.008
UCCUGGAUCAGCUUGCAUAGUAUAAAGAAA	0.0366 ± 0.01
UCCUGGAACAGCUUGCAUAGUAAUUACAAA	0.0522 ± 0.019
UCCUGGAUCAGCUUGCAAAGUAUUUUCAAA	0.00923 ± 0.0045
UCCUGGAUGUCGAACGUAUCUAUUUAGGUA	< 0.0001
UCCUGGAUGUCCUUGCAUAGUAAAUAGUAA	0.00932 ± 0.0037
UCCUCCUACAGCUACGAUAGUAUUUAGUAA	0.174 ± 0.024
UCCUGGAUGUGCUUGCUUAGUAUUUACUUA	0.0644 ± 0.015
